Results filed as inconclusive are left out. Active and inactive are the calls of the source. The call rests on the fitted dose curve; in most records, active means well fitted curve in the direction sought with a large enough effect; inconclusive means small, poorly fitted or top-dose-only effect, or another doubt; inactive means no such curve, though single readings can be large; an effect the other way counts as inactive or inconclusive.
Assays:
[1] = Cellular Toxicity (caspase-3) N2a (AID 665);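 further: compound exposure lasted 16 h at 37 °C before readout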
How it was run: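 Caspase-3/7 activation, measured as increased luminescence from aminoluciferin release, is quantified in mouse N2a cells exposed to compounds for 16 h. Values are normalized to DMSO and 10 uM staurosporine, with AC50 derived by Hill modelling.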

[2] = Cellular Toxicity (caspase-3) NIH 3T3 (AID 666);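 further: caspase signal read after 16 h compound exposure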
How it was run: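 Cells were plated at 1000 per well and incubated 5 hr at 37°C, then compound was added for 16 hr. Caspase-Glo 3/7 reagent followed for 20 min at room temperature before luminescence was read.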

[3] = Cellular Toxicity (caspase-3) Renal Proximal Tubule (AID 667);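 further: cells exposed to compound for 16 hours at 37 °C before detection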
How it was run: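 Primary rat proximal tubule cells, 1000/well, 5 h plating at 37 °C, then compound 16 h at 37 °C. Caspase-Glo 3/7 reagent, 1 h RT, luminescence. Normalized to DMSO (basal) and 10 uM staurosporine (100%); Hill-fit AC50.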

[4] = target: Cytochrome P450 3A4 (Homo sapiens) (UniProt P08684); experiment: qHTS Assay for Inhibitors and Substrates of Cytochrome P450 3A4 (AID 884); further: series mostly up to about 57 µM; nearly all actives have a fitted effect of over 50% in size
Chain of Cytochrome P450 3A4 (Homo sapiens) (P08684 whole entry, looked up): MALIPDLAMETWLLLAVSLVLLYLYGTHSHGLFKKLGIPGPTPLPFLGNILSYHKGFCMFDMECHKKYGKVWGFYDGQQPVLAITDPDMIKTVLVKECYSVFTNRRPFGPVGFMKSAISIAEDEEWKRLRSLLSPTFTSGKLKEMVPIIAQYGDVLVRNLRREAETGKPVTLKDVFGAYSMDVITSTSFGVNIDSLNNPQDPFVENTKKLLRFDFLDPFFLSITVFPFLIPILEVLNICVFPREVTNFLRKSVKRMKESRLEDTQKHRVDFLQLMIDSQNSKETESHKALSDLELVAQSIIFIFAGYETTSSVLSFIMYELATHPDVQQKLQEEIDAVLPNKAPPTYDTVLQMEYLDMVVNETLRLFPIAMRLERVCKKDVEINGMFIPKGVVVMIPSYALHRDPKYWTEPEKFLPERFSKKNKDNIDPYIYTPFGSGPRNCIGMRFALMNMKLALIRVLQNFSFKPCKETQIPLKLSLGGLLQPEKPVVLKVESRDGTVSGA
How it was run: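 Luminescent readout of luciferin produced by CYP3A4 (20 nM) dealkylation of Luciferin-PPXE, 25 uM (its KM). NADPH-driven reaction ran 60 min at RT after 10 min compound preincubation; data scaled to 57 uM ketoconazole as 100% inhibition.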

[5] = MultiTox-Fluor Cytotoxicity Assay - LYMP1-001 - Dead Cells (AID 946)
How it was run: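 AC50 from Hill fit of concentration-response; data normalized to DMSO (basal) and 15 uM tetraoctylammonium bromide (100%). LYMP1-001 lymphoblastoid cells, 2500/well, 16 hr compound at 37 C; dead-cell protease fluorescence, Ex/Em 485/520.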

[6] = MultiTox-Fluor Cytotoxicity Assay - LYMP1-001 - Live Cells (AID 947)
[7] = Cell Viability - LYMP1-002 - Assay at 16 hr (AID 948)
How it was run: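 Human lymphoblastoid cells (LYMP1-002), 2500/well, were preincubated 5 hr at 37 C, then exposed to compounds for 16 hr at 37 C in complete medium. Cellular ATP was read by CellTiter-Glo luminescence after 30 min at room temperature; AC50 from Hill fits.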

[8] = MultiTox-Fluor Cytotoxicity Assay - LYMP1-002 - Live Cells (AID 955)
How it was run: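 Cells were seeded at 2500 per well and incubated 5 hr. Compounds were then added for 16 hr at 37 C, followed by MultiTox-Fluor reagent for 60 min at room temperature and fluorescence reading of viable-cell protease signal.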

[9] = MultiTox-Fluor Cytotoxicity Assay - LYMP1-002 - Dead Cells (AID 960); further: nearly all actives have a fitted effect of over 60% in size
How it was run: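 Cells were plated, rested 5 hr, then treated with compound dilution series for 16 hr at 37 C. After adding substrate reagent and 60 min at room temperature, dead-cell protease fluorescence gave concentration-response curves fitted by the Hill equation.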

[10] = MultiTox-Fluor Cytotoxicity Assay - LYMP1-003 - Dead Cells (AID 961); further: nearly all actives have a fitted effect of over 70% in size
How it was run: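 Human lymphoblastoid LYMP1-003 cells (2500/well) were treated with compounds for 16 hr at 37 C in complete medium. Dead-cell protease release was read by bis-AAF-R110 fluorescence (Ex/Em 485/520). AC50 came from Hill fits, normalized to DMSO and 15 uM tetraoctylammonium bromide.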

[11] = MultiTox-Fluor Cytotoxicity Assay - LYMP1-003 - Live Cells (AID 962);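 further: cytotoxic hits lower the live-cell protease signal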
How it was run: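 Acute cytotoxicity is scored as a drop in live-cell protease activity in human lymphoblastoid LYMP1-003 cells after 16 hr compound exposure at 37 C. AC50 values come from Hill-equation modelling of concentration-response data.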

[12] = Cell Viability - LYMP1-003 - Assay at 24 hr (AID 963)
How it was run: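 Cytotoxicity is scored as a concentration-dependent fall in ATP-linked luciferase signal in human lymphoblastoid LYMP1-003 cells treated 24 hr at 37 C in complete culture medium.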

[13] = Cell Viability - LYMP1-003 - Assay at 40 hr (AID 964); further: series mostly up to about 92 µM; nearly all actives have a fitted effect of over 60% in size
How it was run: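 Luminescent ATP signal (CellTiter-Glo) served as the viability read-out after 40 hr compound treatment of human lymphoblastoid LYMP1-003 cells at 37 C. Decreases in ATP were fitted with the Hill equation to give AC50.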

[14] = Cell Viability - LYMP2-003 (AID 965);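 further: cells exposed to compounds for 24 h before reading; nearly all actives have a fitted effect of over 50% in size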
How it was run: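 Human lymphoblastoid cells (2500/well) were pre-incubated 5 hr at 37 C, then exposed to compounds over a concentration range for 24 hr at 37 C. Intracellular ATP was read by CellTiter-Glo luminescence; AC50 came from Hill-equation fits.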

[15] = Cell Viability - LYMP2-004 (AID 966); further: nearly all actives have a fitted effect of over 65% in size
How it was run: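 qHTS cytotoxicity: human lymphoblastoid line, 24 hr compound treatment, 37 C, complete medium. Viability read as cellular ATP via luciferase luminescence; tetraoctylammonium bromide served as positive control.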

[16] = Cell Viability - LYMP2-005 (AID 967); further: series mostly up to about 92 µM
How it was run: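 CellTiter-Glo luminescence (cellular ATP) read-out; LYMP2-005 lymphoblastoid cells, 2500/well, 5 h pre-incubation, then 24 h compound exposure at 37 C in complete medium. Tetraoctylammonium bromide positive control; AC50 by standard Hill fit.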

[17] = Cell Viability - LYMP2-011 (AID 969); further: nearly all actives have a fitted effect of over 60% in size
How it was run: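 In this qHTS cytotoxicity format, compounds are tested across concentrations on human lymphoblastoid cells in complete medium for 24 hours at 37 C. Viability is taken as cellular ATP measured by luciferase luminescence.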

[18] = Cell Viability - LYMP2-013 (AID 970); further: series mostly up to about 92 µM; nearly all actives have a fitted effect of over 55% in size
How it was run: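 Cytotoxicity is scored as a concentration-dependent drop in intracellular ATP in human lymphoblastoid cells after 24 hr compound exposure at 37 C. ATP is quantified by luciferase luminescence, and AC50 values come from Hill-equation modeling.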

[19] = Cell Viability - LYMP2-015 (AID 971); further: nearly all actives have a fitted effect of over 55% in size
How it was run: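 Cells are seeded at 2500 per well and incubated 5 hr at 37 C. Compounds are added across a concentration series for 24 hr at 37 C. CellTiter-Glo is added, and luminescence is read after 30 min at room temperature.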

[20] = Cell Viability - LYMP2-017 (AID 972); further: series mostly up to about 92 µM; nearly all actives have a fitted effect of over 55% in size
How it was run: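 Cytotoxicity is scored as a concentration-dependent drop in cellular ATP in a human lymphoblastoid line after 24 hr treatment at 37 C. Values are AC50s from Hill-equation modelling.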

[21] = Cell Viability - LYMP2-019 (AID 973); further: nearly all actives have a fitted effect of over 55% in size
How it was run: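 Cytotoxicity is scored as a concentration-dependent drop in cellular ATP after cells (2500/well) receive compound for 24 hr at 37 C. Tetraoctylammonium bromide serves as positive control.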

[22] = Cell Viability - LYMP2-021 (AID 974)
How it was run: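 Loss of cellular ATP, measured with a luciferase-based CellTiter-Glo readout, serves as the toxicity signal in human lymphoblastoid cells treated for 24 hours at 37 C. Potency is reported as AC50 from a standard Hill model.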

[23] = Cell Viability - LYMP2-023 (AID 975)
How it was run: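 Steps: seed 2500 human lymphoblastoid cells per well, incubate 5 hr at 37 C, add compound for 24 hr at 37 C, add CellTiter-Glo, hold 30 min at room temperature, read luminescence. AC50 derived by Hill modelling.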

Measured: Potency

CCOc1cc(C=O)ccc1O
inactive: [1] | [2] | [3] | [4] | [5] | [6] | [7] | [8] | [9] | [10] | [11] | [12] | [13] | [14] | [15] | [16] | [17] | [18] | [19] | [20] | [21] | [22] | [23]
